Data on 38 molecules can be found in PubChem BioAssay (NCI).

Experiment [1] can be described thus: NCI Yeast Anticancer Drug Screen. Data for the rad50 strain (AID 155).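 Further: 0% = growth of vehicle-only cultures of the same strain.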 The note with it: S. cerevisiae rad50 strain growth inhibition; at 50.0 µM; hits give high values. The essentials:
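A DNA repair-deficient yeast mutant serves as the test organism; compound-induced growth inhibition is calculated against vehicle-treated cells.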

A short description of experiment [2]: NCI Yeast Anticancer Drug Screen. Data for the mec2-1 strain (AID 157). The note with it: S. cerevisiae mec2-1 strain, at 50.0 µM, hits give high values. Put shortly:
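Growth inhibition is read against vehicle-treated controls after compound exposure of the mec2-1 yeast strain, which is defective in DNA damage repair or cell cycle control.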

The nature of experiment [3]: NCI Yeast Anticancer Drug Screen. Data for the sgs1 mgt1 strain (AID 161).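 Further: 0% = growth of cultures given vehicle only.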 The note with it: S. cerevisiae sgs1 mgt1 strain, at 50.0 µM, hits give high values. Put shortly: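 Percent growth inhibition was derived by comparing compound-exposed mutant yeast with vehicle-exposed cultures. The strain carries alterations in DNA damage repair.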
Experiment [4] in a line: NCI Yeast Anticancer Drug Screen. Data for the cln2 rad14 strain (AID 165).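 Further: 0% = growth equal to vehicle treated cultures.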 The note with it: S. cerevisiae cln2 rad14 strain, at 50.0 µM, hits give high values. The essentials:
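Growth inhibition, relative to vehicle-treated controls, is the read-out. The test organism is a yeast strain with defined genetic alterations, cln2 rad14.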

Experiment [5] is described as follows: NCI Yeast Anticancer Drug Screen. Data for the bub3 strain (AID 167). The note with it: S. cerevisiae bub3 mutant strain, at 50.0 µM, hits give high values. The essentials: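 Inhibition values come from growth of compound-treated mutant yeast normalised to vehicle-treated controls.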
A short description of experiment [6]: NCI Yeast Anticancer Drug Screen. Data for the mlh1 rad18 strain (AID 175). The note with it: S. cerevisiae mlh1 rad18 strain growth inhibition; at 50.0 µM; hits give high values. Put shortly:
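Cells of a genetically altered yeast strain, deficient in DNA damage repair, were treated with compound. Their growth was then compared with that of vehicle-treated cultures to give inhibition.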

SMILES strings stand for the structures. This is part of a sample that, as a whole, favours compounds with a hit. Of some 79,000 tested, about 15% had one in any assay. A number with no mark means an inactive call. Activity calls are given as the source filed them. No stated cut-off is given here; in the data, active means growth inhibition above about 70%; inactive means the rest.

For `O=C(O)COc1cc(Cl)cc(F)c1Cl`, the growth inhibition is -23.6% in experiment [1]; 4.1% in experiment [2]; -9.4% in experiment [3]; -33.2% in experiment [4]; -7.85% in experiment [5]; -2.55% in experiment [6].
Consider `O=c1cc(Nc2ccccc2Cl)[nH]c(=O)[nH]1`, for which the growth inhibition was 9.8% in experiment [1]; 2.2% in experiment [2]; -5.15% in experiment [3]; -41.8% in experiment [4]; -27.4% in experiment [5]; -13.2% in experiment [6].
With `CCCCC/C(=N\NC(N)=O)C1=CCCCC1`, the growth inhibition in experiment [1] was 13.1%; in experiment [2], 7.6%; in experiment [3] it was -9.6%; in experiment [4], -19.9%; in experiment [5], -25.4%; in experiment [6] it was 18.4%.
Consider `C=C1C(C(=O)O)C1C(=O)O` (stereo not drawn), for which the growth inhibition in experiment [1] was 4.2%; in experiment [2], -11.8%; in experiment [3] it was 20.4%; in experiment [4] it was 3.6%; in experiment [5] it was 2.9%; in experiment [6], -2.25%.
With `O=C(O)/C=C/c1ccncc1`, the growth inhibition in experiment [1] was -1.7%; in experiment [2], -6.35%; in experiment [3], -7.15%; in experiment [4], 3.75%; in experiment [5], -0.3%; in experiment [6], 5.1%.
In the case of `O=C(O)CCSc1nc2ccccc2s1`, the growth inhibition in experiment [1] is 1.2%; in experiment [2] it was -9.85%; in experiment [3] it was 2.75%; in experiment [4], 0.3%; in experiment [5], -14.2%; in experiment [6], 19.1%.
As to `CC1(C)CO/C(=C/C(=O)c2ccccc2)N1C(=O)c1ccccc1`, the growth inhibition is -4.6% in experiment [1]; 11.7% in experiment [2]; -6.15% in experiment [3]; 1.55% in experiment [4]; 4% in experiment [5]; -0.45% in experiment [6].
Take `CN(C)S(=O)(=O)C(c1ccccc1)C(c1ccccc1)S(=O)(=O)N(C)C` (stereo not drawn): the growth inhibition in experiment [1] was 47%; in experiment [2], -4.4%; in experiment [3] it was 27.1%; in experiment [4], 2%; in experiment [5] it was -4.75%; in experiment [6], 1.5%.
For the molecule `COc1cccc2c1C(=O)c1c(C)c(C)c(C)c(C)c1-2`, the growth inhibition in experiment [1] was 3.3%; in experiment [2], 6%; in experiment [3], 3.05%; in experiment [4] it was -1.7%; in experiment [5], 14.6%; in experiment [6], -10.1%.
With `CCOc1ccc(C2=C/C(=C/c3cccs3)C(=O)O2)cc1`, the growth inhibition in experiment [1] was 4.2%; in experiment [2] it was -7.2%; in experiment [3], -1.15%; in experiment [4], -25.6%; in experiment [5], 14.4%; in experiment [6], -5.9%.
With `CCCn1cnc2c(NN=O)ncnc21`, the growth inhibition was -42% in experiment [1]; -13.2% in experiment [2]; -51.6% in experiment [3]; -23.2% in experiment [4]; -9.35% in experiment [5]; -45.5% in experiment [6].
For `COc1cccc2c1OCC1Cc3ccccc3OC21` (stereo not drawn), the growth inhibition in experiment [1] was 72.2% (active); in experiment [2] it was 45%; in experiment [3], 85.7% (active); in experiment [4], 72.2% (active); in experiment [5] it was 51.8%; in experiment [6], 95.7% (active).
With `Nc1nc(-c2cc(-c3ccco3)nc(N)n2)cc(-c2ccco2)n1`, the growth inhibition was -8.2% in experiment [1]; -13.6% in experiment [2]; -20.8% in experiment [3]; -17.8% in experiment [4]; -35.6% in experiment [5]; -17.6% in experiment [6].
Regarding `CC(=O)OC1(C#N)CCCCC1`, the growth inhibition in experiment [1] was 5.7%; in experiment [2] it was -2.3%; in experiment [3], -7.05%; in experiment [4], 23.1%; in experiment [5], 4.8%; in experiment [6] it was 14.4%.
In the case of `CC(=O)NCc1cc(C)c(CBr)cc1CBr`, the growth inhibition in experiment [1] was -1.95%; in experiment [2] it was -10.8%; in experiment [3], -3.6%; in experiment [4], 7.2%; in experiment [5] it was 7.1%; in experiment [6], 10.1%.
For the molecule `Cc1ccc(SCCCN(C)C)cc1`, the growth inhibition is 42% in experiment [1]; 17.6% in experiment [2]; 35.6% in experiment [3]; 15.2% in experiment [4]; 14.2% in experiment [5]; 16.3% in experiment [6].
`CC(=O)C(N)C(C)C` (stereo not drawn): the growth inhibition in experiment [1] was 5.4%; in experiment [2], -3.7%; in experiment [3], 19.2%; in experiment [4] it was 7.9%; in experiment [5], 1.65%; in experiment [6], 7.95%.
Consider `CC1(C)OC2OC(C(O)COC(=O)c3ccccc3)C(Cl)C2O1` (stereo not drawn), for which the growth inhibition in experiment [1] is 26.6%; in experiment [2], 8.35%; in experiment [3] it was -1.6%; in experiment [4], -5.5%; in experiment [5], 14.2%; in experiment [6] it was 39.3%.
Take `CC1(C)COC(c2ccc(C(C)(C)C)cc2C(O)(c2cc(C(C)(C)C)ccc2C2=NC(C)(C)CO2)c2cc(C(C)(C)C)ccc2C2=NC(C)(C)CO2)=N1`: the growth inhibition is -8.8% in experiment [1]; -4.2% in experiment [2]; 7% in experiment [3]; -5.5% in experiment [4]; 28.6% in experiment [5]; -1.1% in experiment [6].
Turning to `Cc1cccc(-c2cc(=O)c3c(C)cc(C)nc3[nH]2)c1`, the growth inhibition in experiment [1] is -2.1%; in experiment [2], 2.7%; in experiment [3] it was 21.9%; in experiment [4] it was 24.8%; in experiment [5] it was 24.1%; in experiment [6], -39.4%.
As to `CCC1C2C=CC(CC2)N1S(=O)(=O)c1ccc(C)cc1` (stereo not drawn), the growth inhibition was -0.7% in experiment [1]; -9.1% in experiment [2]; 10.8% in experiment [3]; 30% in experiment [4]; 13.2% in experiment [5]; -6.05% in experiment [6].
For `CCCCCCCC/C=C\CCCCCCCC(=O)OC`, the growth inhibition in experiment [1] was 33.5%; in experiment [2], 43.8%; in experiment [3] it was 49.3%; in experiment [4], -32.1%; in experiment [5], 44%; in experiment [6] it was 49%.
For the molecule `CCOC(=O)C1=C(SC)SC(C(=O)OCC)C2C=C(C)C=CN12` (stereo not drawn), the growth inhibition is -5.2% in experiment [1]; -19.4% in experiment [2]; -10.7% in experiment [3]; 5.05% in experiment [4]; -32.9% in experiment [5]; 3.75% in experiment [6].
Turning to `COC(=O)c1cc(C(C)O)nc2ccccc12` (stereo not drawn), the growth inhibition was 4.95% in experiment [1]; 3.95% in experiment [2]; 6.25% in experiment [3]; 0.65% in experiment [4]; 27% in experiment [5]; 6.35% in experiment [6].
Turning to `C/C(=N/N(C=O)C[n+]1ccccc1)C(CN(CC(C)C)CC(C)C)C(=O)Nc1ccc(C)cc1C` (stereo not drawn), the growth inhibition was -10.4% in experiment [1]; 40% in experiment [2]; -14.5% in experiment [3]; 31.5% in experiment [4]; 19.9% in experiment [5]; 19.9% in experiment [6].
Consider `C/C(CCC(=O)O)=N\NC(=O)COc1ccc(Cl)cc1Cl`, for which the growth inhibition was 31.4% in experiment [1]; -0.15% in experiment [2]; 18.6% in experiment [3]; 12.1% in experiment [4]; 14.8% in experiment [5]; 13.8% in experiment [6].
For `O=c1[nH]cnc2c1nnn2CCCCCCCCCCCCn1nnc2c(=O)[nH]cnc21`, the growth inhibition in experiment [1] was -5.9%; in experiment [2] it was -10.2%; in experiment [3] it was 4.5%; in experiment [4] it was -4.2%; in experiment [5], 12.7%; in experiment [6] it was 24.8%.
With `CCOC(=O)C(Cl)(NC(=O)OCc1ccccc1)C(F)(F)F` (stereo not drawn), the growth inhibition in experiment [1] was -21.8%; in experiment [2] it was 0%; in experiment [3], 7.15%; in experiment [4], 22.5%; in experiment [5], 6.7%; in experiment [6], -56.1%.
`C[C@]12CC[C@@H]3c4ccc(OS(C)(=O)=O)cc4CC[C@H]3[C@@H]1CC[C@@H]2OS(C)(=O)=O`: the growth inhibition in experiment [1] was 30.6%; in experiment [2] it was -0.5%; in experiment [3] it was 22.8%; in experiment [4] it was 22.1%; in experiment [5] it was 10.8%; in experiment [6], 9.9%.
On to `CONC(CC(=O)c1ccccc1)c1ccccc1` (stereo not drawn), for which the growth inhibition in experiment [1] is 23.4%; in experiment [2] it was 6.95%; in experiment [3], 5.75%; in experiment [4], 2.7%; in experiment [5], 14.2%; in experiment [6] it was 5.65%.
In the case of `CCC(CC)c1ccc2ccccc2c1`, the growth inhibition was -22.2% in experiment [1]; 1% in experiment [2]; -11.6% in experiment [3]; -19.6% in experiment [4]; -6.55% in experiment [5]; -11.4% in experiment [6].
As to `CC(=O)OC(C)CCl` (stereo not drawn), the growth inhibition in experiment [1] is -27.6%; in experiment [2], -48.1%; in experiment [3] it was -34%; in experiment [4], 2.6%; in experiment [5], -17.7%; in experiment [6], -14.2%.
On to `COc1cc(/C=C/C(=O)O)cc(OC)c1OC`, for which the growth inhibition was -4.95% in experiment [1]; -2.1% in experiment [2]; 12.9% in experiment [3]; 6.1% in experiment [4]; 11.2% in experiment [5]; 10.7% in experiment [6].
As for `CCN(CC)C(=O)CS(=O)(=O)c1ccc(N)cc1`, the growth inhibition in experiment [1] is 3.55%; in experiment [2], -8.5%; in experiment [3] it was 2%; in experiment [4] it was 23.9%; in experiment [5], 7.35%; in experiment [6] it was 14.7%.
For `COCc1onc(-c2ccc(OC)cc2)c1-c1ccc(OC)cc1`, the growth inhibition in experiment [1] was 8.25%; in experiment [2] it was 20.4%; in experiment [3], 3.6%; in experiment [4], 30.9%; in experiment [5], 49.4%; in experiment [6] it was 31.4%.
In the case of `CN(C)S(=O)(=O)N1CCCc2ccccc21`, the growth inhibition in experiment [1] is 3.4%; in experiment [2], 8.8%; in experiment [3], 3.55%; in experiment [4] it was 7.1%; in experiment [5], 31.1%; in experiment [6], 11%.
On to `CN1C(=O)C(=O)n2c(cc3ccccc32)C1=O`, for which the growth inhibition is 1.15% in experiment [1]; 6.15% in experiment [2]; 7.25% in experiment [3]; 6.2% in experiment [4]; -0.25% in experiment [5]; -13.1% in experiment [6].
`O=C(O)c1ccc2ccc(F)cc2c1Cc1ccccc1`: the growth inhibition in experiment [1] was -4.15%; in experiment [2], -10.2%; in experiment [3] it was 12.9%; in experiment [4], 8.3%; in experiment [5] it was -1.4%; in experiment [6], -16.5%.
